From PubChem BioAssay come the findings set out here.

For part of these data: Potency and affinity values are given separately. Active and inactive are the calls of the source.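 Rule for the calls, unless noted: active = dose curve with midpoint inside tested range, moderate steepness, plateau gap beyond fit error, low compound glow and bead-link interference; inactive = the rest.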

Experiment [1] addresses Cell division control protein 42 homolog (Homo sapiens) (UniProt P60953). Kind of experiment: activated mutant Cdc42 GTP-binding inhibitors, dose response, biochemical, multiplex bead flow cytometry, Bodipy-FL-GTP (AID 1333;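 active = fitted half-maximal concentration within the tested dose range, moderate curve steepness, a statistically real signal drop, and little compound fluorescence or tag-binding interference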). On the technique in general: In flow cytometry, cells or beads pass a laser one at a time.
The target is the same in experiment [2]. Kind of experiment: wildtype Cdc42 GTP-binding inhibitors, dose response, biochemical, multiplex bead flow cytometry, Bodipy-FL-GTP (AID 1334;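 active = fitted half-maximal concentration within the tested range, moderate curve steepness, significant signal drop, and little compound fluorescence or bead-linkage interference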). To be noted: bead-based flow cytometry, Bodipy-FL-GTP binding to GST-Cdc42; at 100 µM (top of the series) unless noted.
Experiment [3] deals with GTPase HRas (Homo sapiens) (UniProt P01112). Kind of experiment: inhibitors of GTP binding to wildtype Ras, dose response, biochemical, multiplex bead flow cytometry (AID 1335;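 active = fitted half-maximal concentration within 10 nM to 100 µM, steepness 0.5 to 2, significant signal drop, low assay interference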). To be noted: bead-based flow cytometry, Bodipy-GTP binding to GST-Ras; at 100 µM (top of the series) unless noted.
The test system of experiment [4] is Ras-related protein Rab-7a (dog), GTP binding. In words: Rab7 GTP binding inhibitors, potency, dose response, biochemical, wildtype, multiplex bead flow cytometry (AID 1336; call rule not given here).
In experiment [5] the target is Ras-related C3 botulinum toxin substrate 1 (Homo sapiens) (UniProt P63000). In words: wildtype Rac1 GTP binding inhibitors, dose response, biochemical, multiplex bead flow cytometry (AID 1340). The following applies: GST-Rac1 beads, Bodipy-FL-GTP binding; at 100 µM (top of the series) unless noted.
Experiment [6] addresses GTPase HRas (Homo sapiens) (UniProt P01112). In words: activated Ras mutant GTP binding inhibitors, dose response, biochemical, multiplex bead flow cytometry (AID 1341;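 active = dose-response curve with midpoint inside the tested range, moderate steepness, significant amplitude and little compound fluorescence or bead-attachment interference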;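 note: GST-tagged constitutively activated Ras mutant immobilized on beads and multiplexed with other GTPases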).

Cell division control protein 42 homolog (Homo sapiens), sequence (P60953 whole entry, looked up): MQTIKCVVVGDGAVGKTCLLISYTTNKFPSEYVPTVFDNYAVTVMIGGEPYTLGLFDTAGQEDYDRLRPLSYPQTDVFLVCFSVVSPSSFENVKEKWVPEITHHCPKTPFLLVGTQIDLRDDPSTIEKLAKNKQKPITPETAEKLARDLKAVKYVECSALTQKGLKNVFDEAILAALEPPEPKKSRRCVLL
GTPase HRas (Homo sapiens), sequence (P01112 whole entry, looked up): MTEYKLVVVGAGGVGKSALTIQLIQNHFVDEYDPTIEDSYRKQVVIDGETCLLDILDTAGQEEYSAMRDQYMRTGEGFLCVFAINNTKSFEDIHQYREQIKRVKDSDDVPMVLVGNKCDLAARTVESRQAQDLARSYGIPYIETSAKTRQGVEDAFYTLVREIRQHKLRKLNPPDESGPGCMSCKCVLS

In the case of `COc1ccc(C=O)cc1CSc1ncccc1C(=O)O`, the call in experiment [1], in experiment [4] and in experiment [6] was inactive. Further, the fluorescence, percent of control (lower = inhibition) in experiment [2] is 61.6%. In experiment [3], the GTP binding, percent of control stood at 88.9%. Besides, the GTP binding signal, raw median fluorescence (lower = inhibition) (MCF (arbitrary fluorescence units)) in experiment [5] came to 33.8.
Turning to `Cc1nnc2ccc(-c3ccc(NC(=O)c4ccco4)cc3)nn12`, the result in experiment [1], in experiment [4] and in experiment [6] was inactive. This compound displayed a fluorescence, percent of control (lower = inhibition) in experiment [2] of 69.8%. Besides, the GTP binding, percent of control in experiment [3] turned out to be 109%. The GTP binding signal, raw median fluorescence (lower = inhibition) (MCF (arbitrary fluorescence units)) in experiment [5] came to 215.
In the case of `S=c1[nH]nc(-c2ccc3ccccc3n2)n1-c1ccccc1Cl`, the result in experiment [1], in experiment [4] and in experiment [6] was inactive. In experiment [2], the fluorescence, percent of control (lower = inhibition) came to 45.1%. In addition, the GTP binding, percent of control in experiment [3] was determined as 60.2%. In addition, the GTP binding signal, raw median fluorescence (lower = inhibition) (MCF (arbitrary fluorescence units)) in experiment [5] amounted to 165.
Take `Cc1cc2nc(/C(C#N)=C/c3ccncc3)[nH]c2cc1C`: the compound was called inactive in experiment [1], in experiment [4] and in experiment [6]. The compound further came in with a fluorescence, percent of control (lower = inhibition) in experiment [2] of 30.6%. Besides, the GTP binding, percent of control in experiment [3] was determined as 76.7%. This compound also registered a GTP binding signal, raw median fluorescence (lower = inhibition) (MCF (arbitrary fluorescence units)) in experiment [5] of 245.
For the compound `Cc1ccc(-c2c(C(=O)O)c(C(=O)O)c3n2CCC3)cc1`, the result in experiment [1], in experiment [4] and in experiment [6] was inactive. The compound also yielded a fluorescence, percent of control (lower = inhibition) in experiment [2] of 32.3%. The compound further registered a GTP binding, percent of control in experiment [3] of 78.1%. This compound also showed a GTP binding signal, raw median fluorescence (lower = inhibition) (MCF (arbitrary fluorescence units)) in experiment [5] of 239.
In the case of `O=c1c2ccccc2nc2c3ccccc3c(NCCO)nn12`, the compound was classed as inactive in experiment [1], in experiment [4] and in experiment [6]. This compound also had a fluorescence, percent of control (lower = inhibition) in experiment [2] of 27.1%. In experiment [3], the GTP binding, percent of control stood at 65%. This compound showed a GTP binding signal, raw median fluorescence (lower = inhibition) (MCF (arbitrary fluorescence units)) in experiment [5] of 165.
On to `O=C(CSc1ncccc1C(=O)O)c1ccc2ccccc2c1`, for which the call in experiment [1], in experiment [4] and in experiment [6] was inactive. Further, the fluorescence, percent of control (lower = inhibition) in experiment [2] was 48.7%. In experiment [3], the GTP binding, percent of control amounted to 66.6%. The GTP binding signal, raw median fluorescence (lower = inhibition) (MCF (arbitrary fluorescence units)) in experiment [5] is 0.
Turning to `Cc1ccccc1OCCn1c(C)c(C(=O)O)c2ccccc21`, the call in experiment [1], in experiment [4] and in experiment [6] was inactive. Moreover, the fluorescence, percent of control (lower = inhibition) in experiment [2] worked out at 61.5%. The compound also gave a GTP binding, percent of control in experiment [3] of 205%. This compound gave a GTP binding signal, raw median fluorescence (lower = inhibition) (MCF (arbitrary fluorescence units)) in experiment [5] of 64.3.
For `CCc1ccc(OCc2cccc(C(=O)O)c2)cc1`, the compound was classed as inactive in experiment [1], in experiment [4] and in experiment [6]. The compound also gave a fluorescence, percent of control (lower = inhibition) in experiment [2] of 58.6%. Moreover, the GTP binding, percent of control in experiment [3] is 87.5%. In experiment [5], this compound displayed a GTP binding signal, raw median fluorescence (lower = inhibition) (MCF (arbitrary fluorescence units)) of 32.6.
As to `COc1ccccc1CCNCc1ccc(C(=O)O)s1`, the outcome in experiment [1], in experiment [4] and in experiment [6] was inactive. Besides, the fluorescence, percent of control (lower = inhibition) in experiment [2] came out at 63%. Besides, in experiment [3], the GTP binding, percent of control stood at 88.4%. In experiment [5], this compound displayed a GTP binding signal, raw median fluorescence (lower = inhibition) (MCF (arbitrary fluorescence units)) of 34.1.
With `CCOC(=O)c1c2c3c(cccc3[nH]c1=O)C(=O)c1ccccc1-2`, the compound was classed as inactive in experiment [1], in experiment [4] and in experiment [6]. For the same compound, the fluorescence, percent of control (lower = inhibition) in experiment [2] stood at 35.5%. In experiment [3], this compound returned a GTP binding, percent of control of 77.9%. This compound also registered a GTP binding signal, raw median fluorescence (lower = inhibition) (MCF (arbitrary fluorescence units)) in experiment [5] of 176.
In the case of `CCCN1C(=O)/C(=C\C=C2/Sc3ccccc3N2CC)SC1=S`, the call in experiment [1], in experiment [4] and in experiment [6] was inactive. Further, the fluorescence, percent of control (lower = inhibition) in experiment [2] turned out to be 34.7%. Besides, the GTP binding, percent of control in experiment [3] worked out at 57.8%. Also, the GTP binding signal, raw median fluorescence (lower = inhibition) (MCF (arbitrary fluorescence units)) in experiment [5] was 181.
`CCCCCn1nc(C(=O)OCC(=O)c2c(N)n(C)c(=O)n(C)c2=O)c2ccccc2c1=O`: the compound was classed as inactive in experiment [1], in experiment [4] and in experiment [6]. In experiment [2], the fluorescence, percent of control (lower = inhibition) is 34%. In addition, the GTP binding, percent of control in experiment [3] is 79.6%. For the same compound, the GTP binding signal, raw median fluorescence (lower = inhibition) (MCF (arbitrary fluorescence units)) in experiment [5] is 232.
Turning to `O=c1c2ccccc2nc2c3ccccc3cnn12`, the compound was classed as inactive in experiment [1], in experiment [4] and in experiment [6]. This compound returned a fluorescence, percent of control (lower = inhibition) in experiment [2] of 46.9%. In experiment [3], this compound registered a GTP binding, percent of control of 88.4%. Moreover, the GTP binding signal, raw median fluorescence (lower = inhibition) (MCF (arbitrary fluorescence units)) in experiment [5] turned out to be 175.
As for `Cc1ccc(OCCn2cc(C(=O)O)c3ccccc32)cc1`, the result in experiment [1], in experiment [4] and in experiment [6] was inactive. The compound further showed a fluorescence, percent of control (lower = inhibition) in experiment [2] of 45.4%. The same compound displayed a GTP binding, percent of control in experiment [3] of 96.7%. This compound also returned a GTP binding signal, raw median fluorescence (lower = inhibition) (MCF (arbitrary fluorescence units)) in experiment [5] of 280.
